# Hit rate of the full screen: of about 1,100 compounds, about 210 (19%) were called active. How the calls were made is not given here. The list is a sample of the results. Entries with a potency or affinity are not part of this list.
# Test: host cell cytotoxicity, dose response, cytotoxicity control for SV40 T antigen inhibitor project, selected hits (AID 2102);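 further: cells exposed to compounds for 72 hours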
# Conditions: Host cell viability cytotoxicity counter-screen; series mostly up to 50 µM
row,Structure (SMILES),outcome
1,COc1cc(SC)ccc1C(=O)N1CCN(Cc2ccccc2)CC1,inactive
2,COc1cc(SC)ccc1C(=O)N1CCN(c2ccc(O)cc2)CC1,inactive
3,Cc1ccc(C)c(S(=O)(=O)Nc2ccc(O)cc2)c1,inactive
4,Oc1ccc2c(c1)oc1cc(O)ccc12,inactive
5,O=c1oc2cc(O)ccc2c2ccccc12,inactive
6,OC1CCN(C(=S)Nc2ccc(Nc3ccccc3)cc2)CC1,inactive
7,OCCNc1nc(Nc2ccc(O)cc2)nc2ccccc12,inactive
8,CN1CCN(c2nc(Nc3ccc(O)cc3)nc3ccccc23)CC1,inactive
9,Cc1ccc2oc(=O)c(/C=C(\O)C(C)(C)C)nc2c1,inactive
10,COc1cc2c(cc1NC(=S)Nc1ccccc1C)oc1ccccc12,inactive
11,CNC(=S)N1CCN(c2ccc(OC)cc2)CC1,inactive
12,COc1ccc(N2CCN(C(=O)NC3CC(=O)N(c4ccc(OC)cc4)C3)CC2)cc1 (centres undefined),inactive
13,COc1ccc(NC2CCCN(C(=O)c3ccc(OC)o3)C2)cc1 (centres undefined),inactive
14,COc1ccc(CNC(=S)N/N=C/c2ccc(O)c(OC)c2)cc1,inactive
15,COc1cc(/C=N/NC(=O)CC#N)cc(Br)c1O,inactive
16,COc1ccc(N2C(=O)CC(Sc3n[nH]c(-c4cccc(C)c4)n3)C2=O)cc1 (centres undefined),inactive
17,CC1=C(C#N)c2nc(N)c(C#N)c(C)c2/C1=C\c1ccc(-c2ccccc2C(=O)O)o1,inactive
18,COc1cc(/C=C2\N=C3CCCCCN3C2=O)ccc1O,inactive
19,O=c1/c(=C\c2cc([N+](=O)[O-])cc([N+](=O)[O-])c2O)sc2nc3ccccc3n12,inactive
20,O=C1C=C(Nc2ccc(O)cc2)CC(c2ccco2)C1 (centres undefined),inactive
21,O=C(O)/C=C/c1ccc(O)cc1,inactive
22,COc1cc(-c2nc(=S)[nH][nH]2)cc(OC)c1OC,inactive
23,C=CCn1c(CNc2ccccc2)nnc1SCC(=O)N/N=C/c1ccc(O)cc1O,inactive

row,Structure (SMILES),outcome
1,O=C(N/N=C/c1ccc(O)cc1)c1csc2ccccc12,inactive
2,CCCn1c(=O)c2ccccc2n2c(=S)[nH]nc12,inactive
3,CNC(=S)Nc1ccc(Nc2ccccc2)cc1,inactive
4,NC(=O)Nc1ccc(Nc2ccccc2)cc1,inactive
5,O=[N+]([O-])c1cccc(S(=O)(=O)N/N=C/c2ccc(O)cc2)c1,inactive
6,O=C(CN1C(=O)/C(=C/c2ccco2)SC1=S)Nc1ccc(C(=O)O)c(O)c1,inactive
7,COc1cc2c(cc1OC)C[N+](C)(C)CC2,inactive
8,COc1cc(/C=N/Nc2nncn2/N=C/c2ccc(O)c(OC)c2)ccc1O,inactive
9,N#CC1=C(N)NC(=S)C(C(N)=O)C1c1ccccc1F (centres undefined),inactive
10,CCOc1cc(N2CCOCC2)c(OCC)cc1NC(C)C(=O)N1CCC(C)CC1 (centres undefined),inactive
11,CCNC(=S)Nc1cc(OCC)c(N2CCOCC2)cc1OCC,inactive
12,COc1ccc(NC2CCCN(C(=O)CSc3ccccc3)C2)cc1 (centres undefined),inactive
13,CCOC(=O)C1=C(O)/C(=C\c2ccc(O)c(OCC)c2)N=C1C,inactive
14,O=C1NC(=O)C(c2ccccc2[N+](=O)[O-])=C1Nc1ccc(O)c(Cl)c1,inactive
15,O=c1oc2ccccc2c2oc3cc(O)c(O)cc3c12,inactive
16,COc1cc(/C=N/NC(=O)C2=NNC(=O)C2C)ccc1O (centres undefined),inactive
17,O=C(c1nnsc1S(=O)c1ccc(Cl)cc1)N1CCOCC1 (centres undefined),inactive
18,CN(C)c1ccc(NC(=O)CN2CCN(CC(=O)Nc3ccc(F)cc3)CC2)cc1,inactive
19,CCOc1cc(/C=C2\NC(=S)N(c3c(C)n(C)n(-c4ccccc4)c3=O)C2=O)ccc1O,inactive
20,O=S(=O)(NC1=NCCCCC1)c1ccc2sc(NS(=O)(=O)c3ccc4ccccc4c3)nc2c1,inactive
21,COc1cc(/C=C2\S/C(=N/S(=O)(=O)c3ccc(C)cc3)NC2=O)c([N+](=O)[O-])cc1OC,inactive
22,O=S(=O)(Nc1ccc(O)cc1)c1cccc2cccnc12,inactive
23,O=C(c1ccco1)N1CCN(C(=S)Nc2ccc(F)c(Cl)c2)CC1,inactive

row,Structure (SMILES),outcome
1,CN(C)c1ccc(NC(=O)c2ccc(N3CCOCC3)nc2)cc1,inactive
2,COc1cc(C(c2c(C)[nH][nH]c2=O)c2c(C)[nH][nH]c2=O)ccc1OC(=O)c1cccc([N+](=O)[O-])c1,inactive
3,CCOC(=O)C1(C)C=C(Nc2ccc(O)cc2)C(=O)N1c1ccc(O)cc1 (centres undefined),inactive
4,Cn1c(=O)oc2cc(S(=O)(=O)Nc3ccc(O)cc3)ccc21,inactive
5,CN(C)c1ccc(NC(=O)CSc2nnc(-c3ccco3)c(-c3ccco3)n2)cc1,inactive
6,N/C(=N\N=C\c1ccc(O)c(O)c1)c1nonc1N,inactive
7,COc1cc(/C(C)=N/NC(=O)Cc2c(C)[nH][nH]c2=O)ccc1O,inactive
8,CN=c1scc(C)n1/N=C/c1ccc(O)cc1,inactive
9,CC1=C(C(=O)c2ccccc2)C(c2ccc(O)cc2)NC(=S)N1 (centres undefined),inactive
10,Nc1nc2ccc(O)cc2s1,inactive
11,Cc1cc2c(n1-c1ccc(C(=O)O)cc1)CCCCC2,inactive
12,O=C(c1cccc(-c2ccc(O)cc2)c1)N1CCOCC1,inactive
13,CC(=O)Nc1ccc(S(=O)(=O)Nc2nc3ccccc3nc2Nc2ccc(O)cc2)cc1,inactive
14,CCOc1cc(/C=N\NC(=O)CC(=O)NCCc2ccccc2)ccc1O,inactive
15,Cc1cc(=O)[nH]c(N/N=C/c2c[nH]c3ccccc23)n1,inactive
16,CCn1cnc2cc(NCc3ccc(N(C)C)cc3)ccc21,inactive
17,C/C(=N\NC(=O)CSc1nc2ccccc2o1)c1ccc(O)cc1,inactive
18,Cc1cccc(N2NC(=O)/C(=C/c3ccc(-c4ccc(Cl)c(C(=O)O)c4)o3)C2=O)c1,inactive
19,C=CCn1c(SCC(=O)c2ccc(O)c(O)c2)nnc1-c1ccccc1OC,inactive
20,COc1cc(/C=N/NC(=O)c2cc(C3CC3)[nH]n2)ccc1O,inactive
21,COCCCNC(=S)N/N=C/c1ccc(O)cc1O,inactive
22,Nc1c(O)cccc1C(=O)O,inactive
23,NC(=O)N/N=C/c1c(Sc2nnnn2-c2ccccc2)nc2ccccn2c1=O,inactive

row,Structure (SMILES),outcome
1,COc1ccc2c(c1OC)C(=O)N(c1ccc(O)cc1)C2,inactive
2,O=C1CCCC2=C1Sc1ccccc1N2,inactive
3,CCSC1(SCC)N=C(N)C2(C#N)C(c3ccc(OC)c(OC)c3OC)C12C#N (centres undefined),inactive
4,COc1cc(/C=N/NC(=O)c2nc(C)cc(C)n2)ccc1O,inactive
5,Cc1nonc1C(=O)N/N=C/c1ccc(O)c(O)c1,inactive
6,CC(=O)NCCc1c[nH]c2ccc(O)cc12,inactive
7,COc1ccccc1N1CSC2=C(C#N)C(c3ccc(SC)cc3)CC(=O)N2C1 (centres undefined),inactive
8,COc1cc(/C=N/NS(=O)(=O)c2ccc(Br)cc2)ccc1O,inactive
9,CC(=O)c1ccc2c(c1)C1C=CCC1C(C(=O)O)N2 (centres undefined),inactive
10,Nc1cc(C(=O)O)c(N)c2c1C(=O)c1ccccc1C2=O,inactive
11,C=CCSC1=NC(=O)/C(=C/c2cccs2)S1,inactive
12,N=C1/C(=C\c2ccc(SCc3ccco3)o2)C(=O)N=C2SC=NN12,inactive
13,CCCC1=NN2C(=N)/C(=C\c3ccc(SCc4ccco4)o3)C(=O)N=C2S1,inactive
14,CN1CCC/C1=C/C=C1\SC(=S)NC1=O,inactive
15,CSC1=NSC2=NC(=O)/C(=C\c3coc4ccccc4c3=O)C(=N)N12,inactive
16,CN(C)c1ccc(NC(=O)CN2CCC(N3CCCCC3)CC2)cc1,inactive
17,N#C/C(=C\c1coc2ccc(O)cc2c1=O)C(=O)Nc1nc2ccccc2s1,inactive
18,O=c1c2cc(O)c(O)cc2oc2cc(O)c(C3OC(CO)C(O)C(O)C3O)c(O)c12 (centres undefined),inactive
19,CCOc1cc(NC2CS(=O)(=O)CC2O)c(OCC)cc1NC(=O)c1ccccc1 (centres undefined),inactive
20,CC1(C)CC(=O)C(C=Nc2ccc(O)cc2)=C(O)C1,inactive
21,COc1ccc(-n2c(=O)c3c4c(sc3n3c(=S)[nH]nc23)CCC4)cc1,inactive
22,O=c1c2c3c(sc2n2c(=S)[nH]nc2n1-c1ccccc1)CCC3,inactive
23,COCCCn1c(=O)c2ccccc2n2c(=S)[nH]nc12,inactive

row,Structure (SMILES),outcome
1,O=C(O)CCNc1ccc(NCCC(=O)O)c2c1C(=O)c1ccccc1C2=O,inactive
2,OCc1ccccc1SSc1ccccc1CO,inactive
3,Oc1ccc(-c2nc3ccccn3c2NCc2ccco2)cc1,inactive
4,Oc1ccc2ccccc2c1C=Nc1ccc(N2CCOCC2)cc1,inactive
5,Cc1ccc(-n2nnnc2C(Cl)(Cl)c2nnnn2-c2ccc(C)cc2)cc1,inactive
6,c1ccc(-c2ccc3c(c2)NCCN3)cc1,inactive
7,Oc1ccc(/C=N/NC(=S)Nc2cccnc2)cc1,inactive
8,CCCCC1(C)OC(=O)C(=Cc2ccc(-c3ccc(Cl)c(C(=O)O)c3)o2)C(=O)O1 (centres undefined),inactive
9,Nc1nc2ccc(S(=O)(=O)N3CCCCC3)cc2s1,inactive
10,O=C(O)c1ccccc1NS(=O)(=O)c1cccc(-n2sc3ccccc3c2=O)c1,inactive
11,O=c1c2ccccc2sn1-c1cc(S(=O)(=O)N2CCOCC2)ccc1N1CCCC1,inactive
12,C[C@]12CC[C@@H]3c4cc(O)c(O)cc4CC[C@H]3[C@@H]1CC[C@@H]2O,inactive
13,O=C(Nc1ccc(O)cc1)c1ccc(NC(=O)C2CCCO2)cc1 (centres undefined),inactive
14,COc1cc([N+](=O)[O-])ccc1NC(=O)Oc1ccc(NC(C)=O)cc1,inactive
15,O=C1CC(=O)N(Cc2ccco2)C(=O)N1,inactive
16,COc1ccc(NCC(O)Cn2cnc3c2c(=O)n(C)c(=O)n3C)cc1 (centres undefined),inactive
17,CCN(CC)c1ccc(NC(=O)COC(=O)c2ccc3ccccc3n2)cc1,inactive
18,COc1cc(/C=c2\sc3n(c2=O)CCCN=3)ccc1O,inactive
19,Cc1nn(CC(=O)Nc2ccc(N(C)C)cc2)c(C)c1[N+](=O)[O-],inactive
20,Cc1cc(=O)oc2c(N)c(O)ccc12,inactive
21,Cc1cc(C)c2c(c1)NC(C(=O)O)C1CC=CC21 (centres undefined),inactive
22,CCOc1cc(/C=N/Nc2ncnc(Cl)c2N)ccc1O,inactive
